Compound activity: PubChem, National Center for Advancing Translational Sciences (NCATS)
Compounds with a hit are over-represented: about 2.7% of the library has one in this group of screens.
ERG Ets-DNA blk – blocks human ERG Ets domain binding to DNA. P11308. fluorescence polarization, His-ERG Ets domain / labelled DNA. Potency, µM (series often up to 76.9 µM), for inactives: top-dose FP activity, negative = inhibition, actives largely listed as inhibitors. 370,000 tested, 0.028% active. AID 624246; active = well fitted inhibition curve with a large enough effect in the polarisation, with a control signal flat; inconclusive = small, poorly fitted or top-dose-only effect, or effect the other way, or a change in a side signal; inactive = no such curve, though single readings can be large or run the other way; the % refers to the polarisation;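 also: polarization taken with two DNA probes labelled with fluorescein and Texas red; potency is read from the fitted curve at half-maximal effect; % of control where 0% means no effect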
Target sequence (P11308 whole entry, looked up, the tested form may be a part): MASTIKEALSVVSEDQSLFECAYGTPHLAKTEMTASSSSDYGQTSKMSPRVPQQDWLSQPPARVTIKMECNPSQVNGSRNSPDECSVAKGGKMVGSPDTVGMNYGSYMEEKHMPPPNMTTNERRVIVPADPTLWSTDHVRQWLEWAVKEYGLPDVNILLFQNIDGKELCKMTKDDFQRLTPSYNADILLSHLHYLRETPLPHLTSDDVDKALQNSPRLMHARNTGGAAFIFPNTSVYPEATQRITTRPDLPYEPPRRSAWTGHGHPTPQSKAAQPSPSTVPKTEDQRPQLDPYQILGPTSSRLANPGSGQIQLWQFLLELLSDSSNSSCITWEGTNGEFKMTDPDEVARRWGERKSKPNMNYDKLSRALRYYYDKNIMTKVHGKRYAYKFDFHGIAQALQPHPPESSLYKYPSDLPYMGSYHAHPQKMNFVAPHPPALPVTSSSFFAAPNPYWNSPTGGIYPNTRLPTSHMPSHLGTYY
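His-tagged ERG Ets domain (1 uM in the protein solution; 300mM KCl, 50mM Tris-HCl, 1mM EDTA, 1mM DTT, pH 7.5) received compound, then a probe mix of 5 nM fluorescein-DNA and 100nM Texas-615-DNA. Fluorescence polarization was read for both dyes.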
ALOX12 inh – ALOX12 (human) lipoxygenase inhibition; Potency, µM (highest dose often 108 µM), for inactives: at the top dose activity change, negative = inhibition, most hits filed as inhibitors; AID 1671190; 580,000 tested, 1.1% active; P18054; purified 12hLO, xylenol orange hydroperoxide absorbance; also: potency is read from the fitted curve at half-maximal effect; % is scaled to controls: 0 for no effect and ±100 for the full control effect
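Purified human 12hLO at 150 nM in 25 mM Hepes, 0.01% Triton X-100, pH 7.0, preincubated 15 min at room temperature with compound. Reaction started with 40 uM arachidonic acid, 30 min at room temperature. Hydroperoxide measured by Fe-xylenol orange, 573/405 nm absorbance ratio.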
A549 tox – counter-screen for Nrf2 inhibitors: cytotoxicity in A549 cells; Potency, µM (doses to about 46 µM), inactives show at the top dose activity change, negative = cytotoxicity, usual class: inhibitors; 390,000 tested, 0.16% active; A549 ARE-Fluc cells, CellTiter-Fluor viability, 18-24 h; also: potency is read from the fitted curve at half-maximal effect; % is scaled to controls: 0 for no effect and ±100 for the full control effect
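A549 ARE_Fluc cells in 5% FBS OPTI-MEM were exposed to compounds in concentration-response for 18-24 h at 37 deg C. Viability was read by CellTiter-Fluor fluorescence (Ex 405/Em 525) after 30 min, before the luciferase read.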
Nrf2 block – inhibitors of Nrf2 signaling | A549 ARE-Fluc reporter, luciferase luminescence, 18-24 h | Potency, µM (top dose mostly 46 µM), for the others: top-dose activity change, negative = inhibition, hits mostly inhibitors | 360,000 tested, 2.1% active; also: potency is read from the fitted curve at half-maximal effect; % is scaled to controls: 0 for no effect and ±100 for the full control effect; nearly all actives have a fitted effect of over 60% in size
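A549 ARE_Fluc cells, 5000/well, 5% FBS OPTI-MEM; compounds in dose-response, 18-24 h at 37 °C/5% CO2; CellTiter-Fluor viability read (Ex 405/Em 525), then BugLite luciferase luminescence = Nrf2 activity.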
LDHA inh – LDHA (human) enzyme inhibition; P00338; purified LDHA, NADH/diaphorase-resazurin fluorescence; active compounds read low; activity change, % (values are at about 110 or 230 µM); 480,000 tested, 0.15% active; AID 1347041; in the data active = activity change below about -30%; inconclusive = mostly about -25% to -30%;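 also: plate controls were DMSO wells for no effect and wells without enzyme for full effect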
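Remaining NADH was detected by diaphorase (0.133 mg/mL) converting 37 µM resazurin to fluorescent resorufin, read at 0 and 20 minutes. The preceding 5-minute room-temperature reaction used 2 nM LDHA, 0.2 mM sodium pyruvate and 0.06 mM NADH at pH 7.4.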
Nrf2 activator – activators of Nrf2 (ARE) signaling; AREc32 ARE-luciferase reporter (MCF7-derived line), luminescence, 24 h; Potency, µM (top dose mostly 46.1 µM), inactives show at the highest dose activation, usual class: activators; 410,000 tested, 0.31% active; AID 624171; also: potency is read from the fitted curve at half-maximal effect; % of control where 0% means no effect; nearly all actives have a fitted effect of over 65% in size
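Luminescent ARE reporter assay in AREc32_Fluc cells: overnight plating at 37 deg C, 24 hr compound incubation, Steady-Glo added, 30 min RT before reading.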
Numbers without * were called inactive; ? = inconclusive; nt = no result given. Unless noted, calls follow the shape of the dose curve; as a rule, active = well fitted curve in the direction sought with a large enough effect; inconclusive = small, poorly fitted or top-dose-only effect, or another doubt; inactive = no such curve, though single readings can be large; an effect the other way counts as inactive or inconclusive.

SMILES	ERG Ets-DNA blk	ALOX12 inh	A549 tox	Nrf2 block	LDHA inh	Nrf2 activator
CSc1cccc(NC(=O)c2ccc3c(c2)N(C)C2CCCCN2C3=O)c1 (stereo not given)	nt	-10%	nt	nt	nt	nt
O=C(/C=C/c1ccc(-c2ccc(Cl)cc2Cl)o1)c1ccc(Br)cc1	nt	8.9µM*	nt	nt	1	nt
CCOC(=O)Nc1ccc(NS(=O)(=O)c2ccc(C)cc2Cl)cc1	nt	32µM*	nt	nt	1	nt
Cc1ccc(NC(CC(=O)c2ccccc2)C(=O)O)cc1Cl (stereo not given)	-1%	?	0%	?	4	18µM*
CC(CNC(=O)c1cc2ccccc2oc1=O)(c1ccccc1)c1ccccc1	nt	?	nt	nt	-23	nt
NC(=O)c1c(NC(=O)CN2CCN(C(=O)C3CC3)CC2)sc2c1CCC2	nt	2%	nt	nt	8	nt
COc1ccc(-c2cc(C(F)(F)F)n3nc(C(=O)N4CCCCC4)cc3n2)cc1	nt	3%	-4%	?	6	0%
CC(=O)Nc1ccc(CNc2nc(NC(C)C)nc3cc(-c4ccccc4)sc23)cc1	nt	45µM*	nt	nt	2	-4%
O=C(CCC1N=C2c3ccccc3N=C(SCc3ccccc3Cl)N2C1=O)NCc1ccco1 (stereo not given)	1%	0%	?	18µM*	-10	0%
CCC(=O)N1N=C(c2c(-c3ccccc3)c3cc(Cl)ccc3[nH]c2=O)CC1c1ccco1 (stereo not given)	8%	1%	?	23µM*	-3	3%
CCN(CC)S(=O)(=O)c1cccc(-c2nnc(SCCCC(=O)c3ccc(F)cc3)o2)c1	1%	-6%	-16%	23µM*	0	1%
C/C(=N\Nc1nc(C)cc(-c2ccccc2)n1)c1ccc(F)cc1	5%	30%	23%	?	-2	-1%
CCOC(=O)COc1ccc2c(=O)c(Oc3ccccc3Br)c(C)oc2c1	nt	?	nt	nt	5	nt
CC(C)(C)NC(=O)/C(C#N)=C\c1ccc(OC(F)F)cc1	nt	?	nt	nt	4	nt
C(=N\Nc1nc2ccccc2[nH]1)/c1ccc2c(c1)OCCO2	8%	10%	?	2.6µM*	-23	3%
Cc1cc(C(=O)COC(=O)c2ccc([N+](=O)[O-])o2)c(C)n1CC1CCCO1 (stereo not given)	11%	4%	-2%	?	2	16µM*
Cc1c(N2C(=O)/C(=C/c3ccc(N(C)C)cc3)N(C)C2=S)c(=O)n(-c2ccccc2)n1C	121%	-1%	23µM*	-8%	8	-1%
O=C(c1ccc2c(c1)OCO2)N1CCC(c2nnc3n2CCNC3)CC1	nt	10µM*	nt	nt	nt	nt
COc1ccccc1N1C(=O)c2ccccc2NC1c1ccncc1 (stereo not given)	0%	7%	-6%	nt	4	-1%
CC(C)c1ccc(/C=C/C(=O)Nc2ccc(CN3CCOCC3)cc2)cc1	32%	146%	?	23µM*	0	-3%
Nc1nonc1N/N=C/c1c(O)ccc2ccccc12	-5%	-25%	7%	23%	6	7.9µM*
CCCCN1C(=O)C(O)=C(C(C)=O)C1c1ccc(OC)cc1OC (stereo not given)	-4%	8.9µM*	0%	-10%	-1	0%
O/N=C/c1ccc(OCc2ccccc2)c(OCc2ccccc2)c1	nt	?	nt	nt	11	nt
CCC(=O)Nc1c(-c2cc(=O)oc3ccc(CC)cc23)oc2ccccc12	nt	?	nt	nt	11	nt
CCOC(=O)N/N=C\C=C\c1ccco1	10%	?	4%	?	6	?
O=C(Nc1ccc(C(=O)O)cc1)Nc1ccc([N+](=O)[O-])cc1	-13%	-38%	-11%	12%	-20	0%
